An excerpt weighted towards active compounds, which were near 4% of everything screened.
Rv3671c inh = Rv3671c serine protease inhibitors, primary screen, biochemical, fluorescence polarization, M. tuberculosis H37Rv; P9WHR9; inhibition, % at 5.96 µM; actives 0.048% (n = 320,000); in the data active = inhibition above about 38%;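 note: extracellular domain of Rv3671c used as enzyme; 0% = enzyme with DMSO and 100% = no enzyme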
FBA Mtb inh = Mtb FBA enzyme inhibitors, primary screen, biochemical, fluorescence, strain H37Rv | inhibition, % at 1 µM | actives 2.3% (n = 360,000) | Fructose-bisphosphate aldolase (Mycobacterium tuberculosis (strain ATCC 25618 / H37Rv)), … | purified M. tuberculosis FBA, fluorescence read-out | AID 588726, 2011; in the data active = inhibition above about 27%;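 note: 0% = vehicle and 100% = reference inhibitor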
Mtb UGM inh = M. tuberculosis UGM enzyme inhibitors, primary screen, biochemical, fluorescence polarization, single point; UDP-galactopyranose mutase (Mycobacterium tuberculosis (strain ATCC 25618 / H37Rv)), …; purified UGM, fluorescence polarization probe displacement; inhibition, % at 10 µM; actives 0.06% (n = 320,000); in the data active = inhibition above about 10%, passing the limit was not always enough
GDH-TPI counter = GDH-TPI coupling enzyme inhibitors, primary screen, artefact control for M. tuberculosis FBA inhibitor project, biochemical, absorbance, full deck; GDH-TPI coupled enzyme counterscreen, NADH absorbance; inhibition, % at 4.8 µM; actives 1.2% (n = 360,000); in the data active = inhibition above about 30%;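 note: 0% = DMSO wells and 100% = wells lacking the enzyme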
Mtb bLac sens = beta-lactam sensitization of Mtb H37Rv, H37Rv; M. tuberculosis H37Rv growth with meropenem, percent inhibition; inhibition, % at 25 µM; actives 0.27% (n = 330,000); call rule not given here;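 note: growth measured after seven days incubation then overnight dye step; 0% = bacteria only wells and 100% = bacteria with antibiotic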
RecA intein inh = Mtb RecA intein splicing inhibitors, primary screen, biochemical, fluorescence, HTS; AID 2221, 2009; cell-free RecA intein splicing; actives 0.75% (n = 290,000); Protein RecA (Mycobacterium tuberculosis (strain ATCC 25618 / H37Rv)), P9WHJ3; inhibition, % (test concentration not listed); in the data active = inhibition above about 30%;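 note: 0% = vehicle wells and 100% = reference inhibitor control wells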
Target sequence (P9WHJ3 whole entry, looked up): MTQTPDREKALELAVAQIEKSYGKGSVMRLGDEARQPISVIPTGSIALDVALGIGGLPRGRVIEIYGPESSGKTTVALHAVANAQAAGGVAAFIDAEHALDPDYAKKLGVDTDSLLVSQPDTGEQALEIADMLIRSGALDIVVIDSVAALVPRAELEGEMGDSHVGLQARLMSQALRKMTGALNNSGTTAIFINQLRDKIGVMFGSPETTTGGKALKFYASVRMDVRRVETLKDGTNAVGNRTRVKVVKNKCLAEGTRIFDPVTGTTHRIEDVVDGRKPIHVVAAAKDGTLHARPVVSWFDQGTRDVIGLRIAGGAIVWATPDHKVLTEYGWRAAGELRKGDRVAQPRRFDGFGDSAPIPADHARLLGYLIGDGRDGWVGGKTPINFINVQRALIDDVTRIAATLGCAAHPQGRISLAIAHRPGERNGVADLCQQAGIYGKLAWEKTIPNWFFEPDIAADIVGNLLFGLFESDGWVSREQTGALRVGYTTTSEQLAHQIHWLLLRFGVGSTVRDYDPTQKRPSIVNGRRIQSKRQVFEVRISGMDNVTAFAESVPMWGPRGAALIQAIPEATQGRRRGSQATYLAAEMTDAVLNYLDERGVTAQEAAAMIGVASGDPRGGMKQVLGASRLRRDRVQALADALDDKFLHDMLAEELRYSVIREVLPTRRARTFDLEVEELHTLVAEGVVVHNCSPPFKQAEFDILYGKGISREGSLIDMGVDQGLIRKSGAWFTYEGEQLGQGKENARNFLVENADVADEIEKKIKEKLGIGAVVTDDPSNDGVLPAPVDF
Numbers without * were called inactive; i = inactive; ? = inconclusive; / = not tested or not shown; + = active, no number.

SMILES | Rv3671c inh | FBA Mtb inh | Mtb UGM inh | GDH-TPI counter | Mtb bLac sens | RecA intein inh
CCN1CCN(C(=O)N2CCOCC2)CC1 | 0.1 | -0.8 | 1.3 | 5.2 | -6.3 | -3.9
COc1ccc(CCN(C)C(=O)C(CCSC)NC(=O)c2ccco2)cc1OC (stereo not given) | 1.0 | 0.9 | -0.4 | 2.1 | -6.0 | /
CC(NC(=O)CN1c2cccc3cccc(c23)S1(=O)=O)c1ccc(S(N)(=O)=O)cc1 (stereo not given) | 6.0 | 7.1 | -0.9 | -0.7 | -14.7 | 6.9
Cc1ccc(-c2c(C#N)c(N)n(-c3ccc(Cl)cc3)c(=O)c2C#N)cc1 | / | 1.9 | / | 31.2* | / | /
COc1ccc(-c2csc(NC(=O)c3cc(C)on3)c2C#N)cc1OC | -5.7 | 6.2 | -3.1 | 38.1* | 15.0 | -2.9
COC(=O)C1=CN(CC2CCCO2)C=C(C(=O)OC)C1c1ccccc1C(F)(F)F (stereo not given) | -5.0 | 158.3* | -1.3 | 6.2 | 3.9 | /
COc1cccc(NC2=C(Cl)C(=O)OC2OC(=O)c2ccco2)c1 (stereo not given) | 15.5 | 0.2 | -2.0 | -0.3 | 73.9 | 35.4*
CCc1ccc(C(O)c2ncc(-c3cccc4ccccc34)[nH]2)cc1 (stereo not given) | / | 25.5 | / | 6.2 | / | /
O=C(CSc1nnc(-c2ccccc2F)n1C1CC1)N1CCCC1 | / | -1.9 | / | 4.5 | / | /
CCOc1ccc(/C=N/Nc2nc(=O)[nH]nc2C)cc1OC | -3.8 | -3.6 | 4.1 | 33.5* | 2.8 | -5.6
O=C(COc1ccc2c3c(c(=O)oc2c1)CCC3)N1CCN(c2ccccc2)CC1 | 4.8 | 9.0 | -5.5 | 9.6 | -8.1 | 5.0
Cc1ccccc1-c1cnc2c(c1)C(=O)N([C@@H](C)CO)C[C@@H](C)[C@H](CN(C)Cc1ccccc1F)O2 | / | 1.5 | / | 13.4 | / | /
COc1ccc(C(=O)Nc2ccc3nc4n(c(=O)c3c2)CCCCC4)cc1OC | / | -1.8 | / | -8.0 | / | /
O=C(N/N=C/c1cccc(O)c1)c1ccccc1O | 2.7 | -2.0 | 7.5 | 15.9 | -0.9 | -5.9
Cc1cccc(NC(=O)C2CC(=O)N/C(=N/N=C/c3ccco3)S2)c1 (stereo not given) | -30.5 | -1.7 | 2.2 | 57.0* | 2.7 | 1.1
O=C(N/N=C/c1ccc(Sc2ccccn2)o1)c1cc2ccccc2cc1O | 10.6 | -2.4 | 4.0 | 51.2* | 69.2 | -66.1
C=CC[C@@H](CC(=O)NCCO)C(=O)NC[C@H](OC(=O)[C@@H](CC=C)Cc1ccc(F)cc1)c1ccccc1 | 1.1 | 1.3 | 0.6 | -3.9 | 2.3 | /
CCNC(=O)C1CCCN(C(=O)Cc2cccs2)CC1 (stereo not given) | / | 1.6 | / | 7.1 | / | /
COc1ccc2[nH]c3c(NCCCN4CCCC4=O)ncnc3c2c1 | 5.5 | 152.0* | -2.4 | 18.2 | -8.2 | 2.2
CCCCN(C(=O)c1ccccc1Cl)C(CC(C)C)c1nc2ccccc2[nH]1 (stereo not given) | / | -0.2 | / | / | / | /
COc1c2c(c(CCC(=O)O)c3c1C=CC(C)(C)O3)OC(C)(C)C=C2 | / | 0.9 | / | 1.0 | / | /
CCC(NC(=O)OC(C)(C)C)C(=O)Oc1ccc2c3c(c(=O)oc2c1)CCC3 (stereo not given) | -0.8 | / | 0.3 | 5.7 | 0.6 | -12.8
c1ccc(-n2nc3c(ccc4cnnc43)[nH]2)cc1 | -11.1 | 143.7* | -0.9 | 26.9 | -3.9 | -2.0
CCCCc1cc(=O)oc2cc(OCC(=O)NCc3ccccn3)ccc12 | 3.8 | 14.3 | -0.7 | 6.1 | 5.1 | 1.0
CCN1C(=O)/C(=C/N(C)C)c2ccccc21 | 2.6 | -0.8 | -1.2 | 37.3* | 2.6 | 1.4
SMILES | Rv3671c inh | FBA Mtb inh | Mtb UGM inh | GDH-TPI counter | Mtb bLac sens | RecA intein inh
Cc1ccc(-n2nnnc2SCC(=O)NC2CC2)cc1C | 1.9 | -1.4 | 1.9 | 4.1 | 2.8 | 2.2
COc1cccc(-c2cnc(C(O)c3ccc(CN4CCCC4)cc3)[nH]2)c1 (stereo not given) | / | 1.1 | / | 4.5 | / | /
CC1=NN(c2cccc(Cl)c2)C(=O)C1 | -182.1 | 0.5 | 1.2 | 7.4 | -4.5 | 94.4*
Cc1ccc(C(=O)Nc2ncc([N+](=O)[O-])s2)cc1 | -10.9 | -14.2 | 5.5 | 18.2 | 4.8 | 24.9
CCN1CCN(S(=O)(=O)c2ccc(OC)c(NC(=O)c3ccccc3)c2)CC1 | -0.2 | -2.3 | 2.8 | 0.7 | 8.9 | 0.5
CN(C)c1nc2sc3c(c2c(=O)n1C)CC(C)(C)OC3 | 5.8 | 1.4 | 3.5 | 18.6 | -3.5 | -1.5
Cc1ccc(OCC(=O)N/N=C\c2c(C)n(C)c3ccccc23)c([N+](=O)[O-])c1 | 8.4 | 1.6 | 0.5 | 31.5* | ? | -0.7
COc1ccc(-c2c(C)oc3c(CN4CCOCC4)c(O)ccc3c2=O)cc1OC | 8.9 | 17.6 | 4.9 | 8.6 | -0.3 | -0.6
Cc1ccc(/C=N/NC(=O)c2nnn(-c3nonc3N)c2-c2ccccc2)o1 | -1.6 | -3.9 | 0.5 | 44.0* | 9.1 | -1.1
CC1Nc2ncnc(N3CCc4ccccc4C3)c2N(Cc2ccc(Cl)cc2)C1=O (stereo not given) | -18.5 | -2.2 | -1.9 | 0.5 | 0.0 | 31.6*
CCOC(=O)C1CCC(C(=O)OCC)N1c1ccc(C=O)cc1 (stereo not given) | / | 2.0 | / | 32.7* | / | /
Cn1c(O)c(C=Nc2ccccc2)c(=O)n(C)c1=O | -10.4 | -3.1 | -0.2 | 46.3* | 0.0 | 0.4
CCCCc1c(O)cc(C)[nH]c1=O | -1.9 | 3.5 | -1.2 | 8.1 | -4.4 | -2.8
CC(=O)Nc1ccc(C2=NN(c3ccccc3)C(c3cccs3)C2)cc1 (stereo not given) | 12.4 | 189.1* | -2.4 | 7.3 | 4.6 | -7.1
CN(CCNC(=O)c1cc2c(=O)n(C)c3ccccc3c2n1C)Cc1ccccc1 | 6.0 | 4.4 | -0.5 | 5.0 | -6.1 | 0.9
Cc1c(C)c2cc(Cl)c(O)c(CN3CCCC(C)C3)c2oc1=O (stereo not given) | -4.6 | + | -4.6 | 8.2 | 9.5 | -146.1
O=C(CN1C(=O)S/C(=C\c2cccs2)C1=O)Nc1ccc(C(=O)O)c(O)c1 | -7.3 | -8.1 | 1.3 | 48.7* | -0.5 | 3.2
COc1ccc(-c2cc(=O)oc3c(C)c(OCc4nn[nH]n4)ccc23)cc1 | -3.6 | 5.6 | 2.6 | 17.0 | 2.0 | 2.3
CC1CCCCC1NC(=O)CCN1C(=O)C2C3C=CC(C3)C2C1=O (stereo not given) | -10.5 | 1.7 | 2.6 | -2.4 | -3.4 | -0.4
Cc1cccn2c(=O)c3cc(C(=O)NCC4CCCO4)c(=N)n(CC4CCCO4)c3nc12 (stereo not given) | -1.4 | + | 2.0 | 6.2 | -10.4 | /

From PubChem
